Consider five compounds from PubChem BioAssay.

Assay [1] concerns Plasmodium falciparum Sir2 (PF13_0152, Sir2A). The assay can be described thus: Plasmodium falciparum Sir2A binding compounds – biochemical, small-molecule microarray, 635 nm fluorescence, primary screen (AID 1098).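 Also: score merges spot fluorescence intensity with its signal-to-noise ratio.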 As to conditions: fluorescence 635 nm, higher = more signal.
The nature of assay [2]: probe aDKK1 binding to arrayed compounds – biochemical, biotinylated probe, 635/667 nm fluorescence, primary screen (AID 1099).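 Also: score merges 667nm spot fluorescence with signal to noise across triplicate slides.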 The following applies: small-molecule microarray, higher = more signal.
Assay [3] is described as follows: probe aCHRDL2 binding to arrayed compounds – biochemical, biotinylated probe, 635/667 nm fluorescence, primary screen (AID 1100). As to conditions: small-molecule microarray, higher = more signal.
A short description of assay [4]: change in splice reporter luminescence, either direction, cell-based, HEK293, spliceosome inhibition project, primary screen (AID 1101).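 Also: HEK293 cells carrying a splicing-competent luciferase reporter gene; test concentration not given here.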 The following applies: HEK293 splicing luciferase reporter, 24 h, higher = more signal, called active from +8 up or from −8 down. Background: A reporter such as luciferase makes a cellular process visible.
Assay [5] addresses Fibroblast growth factor 10 (Homo sapiens) (UniProt O15520). Kind of assay: compounds binding fibroblast growth factor 10 – biochemical, small-molecule microarray, 635 nm fluorescence, primary screen (AID 1102). The following applies: FGF10 binding, fluorescence 635 nm, higher = more signal.
Assay [6] relates to glycogen synthase kinase-3 (GSK3A per assay name; protocol says GSK3B). The assay can be described thus: compounds binding glycogen synthase kinase-3 – biochemical, small-molecule microarray, 635 nm fluorescence, GSK3A, primary screen (AID 1103). Also: the record names both GSK3A and GSK3B. The following applies: fluorescence 635 nm, higher = more signal.
In assay [7] the target is Epidermal growth factor receptor (Homo sapiens) (UniProt P00533). Kind of assay: compounds binding epidermal growth factor receptor – biochemical, small-molecule microarray, 635 nm fluorescence, primary screen (AID 1104).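 Also: score merges 667 nm emission intensity with spot signal to noise over triplicate slides.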 As to conditions: EGFR binding, higher = more signal.
The target in assay [8] is Follistatin-related protein 3 (Homo sapiens) (UniProt O95633). Kind of assay: compounds binding follistatin-related protein 3 – biochemical, small-molecule microarray, 635 nm fluorescence, primary screen (AID 1105).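 Also: score merges emission near 667 nm and signal to noise per printed spot across three slides.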 As to conditions: FSTL3 binding, higher = more signal.
Assay [9] has as its target Dickkopf-related protein 1 (Homo sapiens) (UniProt O94907). Kind of assay: small molecules binding DKK1 protein – biochemical, small-molecule microarray, 635 nm fluorescence scan, primary screen (AID 1106).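 Also: score merges emission near 667 nm with signal to noise over three replicate slides.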 The following applies: higher = more signal.
The test system of assay [10] is Inhibin beta A chain (activin A). Kind of assay: small molecules binding activin A – biochemical, small-molecule microarray, 635 nm fluorescence scan, primary screen (AID 1107).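 Also: mouse activin A protein probed at 4.33 µg/mL on printed slides; score merges bound-protein fluorescence near 667 nm with spot signal-to-noise.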 The following applies: INHBA, higher = more signal.
For assay [11], the system named is Human papillomavirus type 1a protein E7 (residues 44-93). Kind of assay: small molecules binding HPV E7 44-93 – biochemical, small-molecule microarray, residues 44-93, 635 nm fluorescence, primary screen (AID 1108).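 Also: E7 fragment applied at 1 µg/mL in TBST for 1 h at 4 C; score combines spot fluorescence with its signal to noise ratio.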 As to conditions: fluorescence 635 nm, higher = more signal.
Assay [12] is described as follows: hepatitis C replication reporter changes, two-sided – Huh7 cells, luciferase reporter, HCV replication inhibitor project, primary screen (AID 1109).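 Also: huh7 hepatoma cells harbouring a luciferase neomycin HCV replicon reporter; luciferase luminescence as measure of HCV replicon replication; test concentration not given here.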 The following applies: Huh7 HCV replicon luciferase reporter, 48 h; higher = more signal.
Assay [13] addresses Left-right determination factor 2 (Homo sapiens) (UniProt O00292). Kind of assay: small molecules binding LEFTY2 protein – biochemical, small-molecule microarray, 635 nm fluorescence scan, primary screen (AID 1110). As to conditions: higher = more signal.
The target of assay [14] is Calmodulin-1 (Homo sapiens) (UniProt P0DP23). The assay can be described thus: small molecules binding calmodulin-1 with EGTA – biochemical, small-molecule microarray, Cy5-labelled CALM1, profiling panel (AID 1111).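 Also: labelled calmodulin applied in Tris saline Tween buffer holding calcium plus EGTA and DTT.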 The following applies: Cy5-CALM1 binding fluorescence, higher = more signal.
For assay [15] the target is unchanged. Kind of assay: small molecules binding Ca-loaded calmodulin-1 – biochemical, small-molecule microarray, Cy5-labelled CALM1, plus calcium, artefact control for SMM control-protein annotation, profiling panel (AID 1112).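 Also: score merges spot fluorescence with signal to noise from triplicate slides.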 As to conditions: Cy5-CALM1 binding fluorescence, higher = more signal.
Assay [16] in a line: probe aWnt5a binding to arrayed compounds – biochemical, biotinylated probe, 635/667 nm fluorescence, primary screen (AID 1113).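 Also: score merges 667 nm fluorescence intensity with signal-to-noise per printed feature.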 The following applies: small-molecule microarray, higher = more signal.
Assay [17] can be described thus: probe aShh binding to arrayed compounds – biochemical, biotinylated probe, 635/667 nm fluorescence, primary screen (AID 1114).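 Also: probe is biotin-labelled aShh protein from a stem cell growth factor screen; measures binding of labelled protein to compounds printed on the slide; score merges feature fluorescence at 667 nm with signal-to-noise.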 The following applies: small-molecule microarray, higher = more signal.
Assay [18] is described as follows: probe aNog binding to arrayed compounds – biochemical, biotinylated probe, 635/667 nm fluorescence, primary screen (AID 1115).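 Also: probe is biotinylated aNog protein used at 0.15 µg/mL for 1 h at 4 C; z-score combines 667 nm fluorescence of each spot with its signal to noise.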 As to conditions: small-molecule microarray, higher = more signal.
For assay [19], the target named is Torsin-1A-interacting protein 1 (Homo sapiens) (UniProt Q5JTV8). Kind of assay: compound microarray binding of lysate hLAP1 – cell lysate, small-molecule microarray, COS7 lysate, 635/667 nm fluorescence, primary screen (AID 1116). As to conditions: 635 nm fluorescence, higher = more signal.
Assay [20] deals with Alpha-bungarotoxin (Bungarus multicinctus) (UniProt P60615). The assay can be described thus: compounds binding labelled alpha-BTX control protein – biochemical, small-molecule microarray, Alexa647 label, 635/667 nm fluorescence, artefact control for SMM control protein annotation, profiling panel (AID 1117). As to conditions: alpha-BTX-A647 binding fluorescence, higher = more signal.

Structures are written as SMILES. Activity calls are given as the source filed them.

Dickkopf-related protein 1 (Homo sapiens), sequence (O94907 whole entry, looked up): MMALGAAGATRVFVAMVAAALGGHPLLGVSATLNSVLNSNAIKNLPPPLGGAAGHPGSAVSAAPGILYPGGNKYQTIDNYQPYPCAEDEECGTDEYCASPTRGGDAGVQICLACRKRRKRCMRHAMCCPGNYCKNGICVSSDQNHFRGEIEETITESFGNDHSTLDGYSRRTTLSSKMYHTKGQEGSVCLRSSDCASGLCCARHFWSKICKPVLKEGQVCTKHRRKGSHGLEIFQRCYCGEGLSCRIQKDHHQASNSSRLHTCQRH
Alpha-bungarotoxin (Bungarus multicinctus), sequence (P60615 whole entry, looked up): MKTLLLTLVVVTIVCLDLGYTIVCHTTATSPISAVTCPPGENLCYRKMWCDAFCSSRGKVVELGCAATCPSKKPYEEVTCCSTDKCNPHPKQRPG
Left-right determination factor 2 (Homo sapiens), sequence (O00292 whole entry, looked up): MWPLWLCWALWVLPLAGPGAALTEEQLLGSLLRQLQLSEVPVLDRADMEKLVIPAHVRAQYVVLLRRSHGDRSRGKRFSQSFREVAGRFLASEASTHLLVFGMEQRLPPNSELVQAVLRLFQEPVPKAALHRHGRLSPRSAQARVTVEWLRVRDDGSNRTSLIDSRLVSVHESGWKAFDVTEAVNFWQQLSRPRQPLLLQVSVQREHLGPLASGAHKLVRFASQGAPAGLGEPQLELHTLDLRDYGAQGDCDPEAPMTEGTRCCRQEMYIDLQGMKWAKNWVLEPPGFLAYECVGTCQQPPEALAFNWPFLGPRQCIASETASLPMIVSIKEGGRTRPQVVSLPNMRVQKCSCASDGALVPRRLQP
Follistatin-related protein 3 (Homo sapiens), sequence (O95633 whole entry, looked up): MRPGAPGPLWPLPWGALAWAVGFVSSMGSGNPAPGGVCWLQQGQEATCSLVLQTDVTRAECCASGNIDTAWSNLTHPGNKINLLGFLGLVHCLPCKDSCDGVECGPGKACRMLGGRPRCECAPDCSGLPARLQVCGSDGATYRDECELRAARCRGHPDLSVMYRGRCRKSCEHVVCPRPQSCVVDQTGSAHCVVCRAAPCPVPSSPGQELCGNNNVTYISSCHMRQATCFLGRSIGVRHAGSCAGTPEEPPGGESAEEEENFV
Epidermal growth factor receptor (Homo sapiens), sequence (P00533 whole entry, looked up): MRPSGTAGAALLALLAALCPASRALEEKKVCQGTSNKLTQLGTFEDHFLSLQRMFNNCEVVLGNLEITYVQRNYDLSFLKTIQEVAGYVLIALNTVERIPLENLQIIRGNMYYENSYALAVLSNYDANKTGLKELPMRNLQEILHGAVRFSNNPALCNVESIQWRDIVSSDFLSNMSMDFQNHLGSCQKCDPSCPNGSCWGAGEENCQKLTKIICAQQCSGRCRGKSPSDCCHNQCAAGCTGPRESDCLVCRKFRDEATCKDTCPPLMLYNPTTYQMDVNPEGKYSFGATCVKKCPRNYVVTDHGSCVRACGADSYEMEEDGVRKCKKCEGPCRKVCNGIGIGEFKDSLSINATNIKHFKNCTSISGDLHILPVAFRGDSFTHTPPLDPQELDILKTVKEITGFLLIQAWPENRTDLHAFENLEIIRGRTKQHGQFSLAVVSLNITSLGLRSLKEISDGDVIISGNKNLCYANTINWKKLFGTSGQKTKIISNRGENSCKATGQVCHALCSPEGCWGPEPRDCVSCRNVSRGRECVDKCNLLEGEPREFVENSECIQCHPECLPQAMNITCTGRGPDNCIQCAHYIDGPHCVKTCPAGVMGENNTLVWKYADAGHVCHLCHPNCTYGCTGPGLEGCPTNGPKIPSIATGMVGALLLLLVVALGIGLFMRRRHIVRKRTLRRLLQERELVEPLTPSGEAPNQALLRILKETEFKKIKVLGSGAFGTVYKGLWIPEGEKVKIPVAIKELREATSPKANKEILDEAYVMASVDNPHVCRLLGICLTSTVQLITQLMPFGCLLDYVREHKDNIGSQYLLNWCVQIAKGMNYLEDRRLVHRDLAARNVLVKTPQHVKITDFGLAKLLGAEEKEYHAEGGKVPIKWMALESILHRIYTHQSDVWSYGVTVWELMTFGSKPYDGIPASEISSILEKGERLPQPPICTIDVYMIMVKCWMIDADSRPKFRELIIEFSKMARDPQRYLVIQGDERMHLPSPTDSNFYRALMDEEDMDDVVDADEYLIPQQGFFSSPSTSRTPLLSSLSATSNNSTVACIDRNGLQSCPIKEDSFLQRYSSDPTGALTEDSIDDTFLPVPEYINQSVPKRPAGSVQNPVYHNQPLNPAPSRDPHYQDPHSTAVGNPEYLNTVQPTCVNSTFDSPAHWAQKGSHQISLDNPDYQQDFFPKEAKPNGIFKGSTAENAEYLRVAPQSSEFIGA
Fibroblast growth factor 10 (Homo sapiens), sequence (O15520 whole entry, looked up): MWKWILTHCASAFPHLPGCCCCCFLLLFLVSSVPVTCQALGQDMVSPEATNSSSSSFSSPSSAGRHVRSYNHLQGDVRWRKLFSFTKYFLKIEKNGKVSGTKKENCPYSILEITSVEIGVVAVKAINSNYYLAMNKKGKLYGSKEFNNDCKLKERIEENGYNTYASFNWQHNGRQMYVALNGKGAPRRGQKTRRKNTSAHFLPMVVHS
Torsin-1A-interacting protein 1 (Homo sapiens), sequence (Q5JTV8 whole entry, looked up): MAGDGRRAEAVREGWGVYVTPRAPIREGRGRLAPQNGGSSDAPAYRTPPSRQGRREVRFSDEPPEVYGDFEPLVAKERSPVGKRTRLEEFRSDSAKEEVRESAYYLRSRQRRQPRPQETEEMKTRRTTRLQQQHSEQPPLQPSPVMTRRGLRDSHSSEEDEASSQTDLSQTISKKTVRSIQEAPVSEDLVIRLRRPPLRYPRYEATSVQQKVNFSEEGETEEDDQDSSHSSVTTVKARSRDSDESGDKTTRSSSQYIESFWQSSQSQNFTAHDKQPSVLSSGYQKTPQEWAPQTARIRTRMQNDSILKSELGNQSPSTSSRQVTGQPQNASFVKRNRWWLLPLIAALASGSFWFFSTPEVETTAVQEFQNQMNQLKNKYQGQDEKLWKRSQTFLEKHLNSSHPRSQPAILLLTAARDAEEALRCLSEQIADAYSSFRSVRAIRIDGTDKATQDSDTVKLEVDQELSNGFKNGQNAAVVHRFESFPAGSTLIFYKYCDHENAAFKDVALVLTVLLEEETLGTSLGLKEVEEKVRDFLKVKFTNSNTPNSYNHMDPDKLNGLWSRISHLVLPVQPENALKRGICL

Consider `CCCC=C(CCC)[C@@H](NC(=O)CCc1ccccc1)c1ccc(C(F)(F)F)cc1`, for which the composite z-score in assay [1] was 1.08; in [2], 0.256; in [3], 0.995; in assay [5], 0.527; in assay [6], 1.28; in assay [7], 0.0694. For the same compound, the composite z-score in assay [8] is 0.574; in assay [9], -0.429; in assay [10], 0.724; in assay [11], 1.36; in [13], -0.203; in assay [14], 1.58. Also, the composite z-score in assay [15] turned out to be 1.03; in [16], 0.451; in assay [17] it was 0.93; in assay [18], 0.555; in [19], 1.11; in [20], 1.23. The z-score in [4] is -1.57 (inactive); in assay [12], -1.51.
Consider `[N-]=[N+]=Nc1ccccc1C[C@@]1(C(=O)O)N=C(c2ccc(OCCCO)cc2)O[C@@H]1c1ccccc1N=[N+]=[N-]`, for which the composite z-score in [1] is 1.46; in [2], 1.16; in assay [3] it was 1.32; in assay [5], 0.285; in [6] it was 1.11; in assay [7] it was -0.383. The composite z-score is 0.626 in [8]; -0.435 in assay [9]; 1.29 in [10]; 1.26 in assay [11]; 0.0656 in assay [13]; 2.45 in [14]. Besides, the composite z-score was 1.12 in assay [15]; -0.034 in assay [16]; 0.108 in assay [17]; 1.27 in assay [18]; 1.79 in assay [19]; 1.32 in assay [20]. Further, the z-score in assay [4] was -0.469 (inactive); in assay [12], -1.26.
Take `CC(C)C(CO)N1C(=O)[C@@H]2[C@H]3C(=O)OCC=C[C@H]3OC23C=CCN(C(C)(C)C)C(=O)[C@@H]13` (stereo not given in full): the composite z-score was 1.45 in assay [1]; -0.293 in assay [2]; -0.348 in assay [3]; -1.07 in assay [5]; -1.57 in [6]; -0.257 in assay [7]. Moreover, the composite z-score was -0.21 in assay [8]; -0.181 in assay [9]; 0.83 in assay [10]; -1.27 in assay [11]; -0.15 in [13]; -0.907 in assay [14]. Also, the composite z-score was -1.43 in assay [15]; -0.204 in assay [16]; 0.0725 in assay [17]; -0.133 in [18]; -0.809 in [19]; -0.0022 in [20]. The z-score in assay [4] was 0.454 (inactive); in assay [12], -0.425.
Regarding `COCCOC(=O)N1C(=O)[C@@]2(c3cc(C#CCCO)ccc31)[C@H](c1ccccc1OCCO)N1[C@H](c3ccccc3)[C@H](c3ccccc3)OC(=O)[C@H]1[C@@H]2C(=O)N1CCCCCCC1`, the composite z-score in assay [1] is 1.69; in [2], 2.28; in assay [3], 1.36; in assay [5], 0.743; in assay [6], 1.08; in [7], 0.965. Also, the composite z-score in assay [8] amounted to 1.53; in assay [9], 1.31; in [10] it was 1.6; in assay [11], 1.4; in [13], 0.994; in assay [14], 2.58. Further, the composite z-score was 1.09 in assay [15]; 0.495 in assay [16]; 1.94 in [17]; 2.8 in [18]; 3.04 in assay [19]; 2.2 in [20]. In addition, the z-score in assay [4] was -0.532 (inactive); in [12] it was -2.25.
Turning to `C[C@@]12COC[C@]13C=C(Br)[C@H](C2)[C@@]1(CO1)C3=O`, the composite z-score in [1] was -0.363; in assay [2] it was -0.101; in [3], 0.262; in [5], -0.732; in [6], -1.02; in [7] it was -0.886. Also, the composite z-score is -0.449 in assay [8]; -0.614 in assay [9]; 0.701 in assay [10]; -2.3 in assay [11]; -0.777 in assay [13]; -0.66 in assay [14]. In addition, the composite z-score in [15] was -0.691; in [16], -0.176; in [17], -0.214; in assay [18], -0.256; in assay [19] it was -1.17; in assay [20], -0.455. Besides, the z-score in assay [4] is -0.374 (inactive); in [12], -2.64.
